The source of these data is PubChem BioAssay (NCI).

Compounds without any hit were thinned out: in the full panel of roughly 83,000, 20% have a hit.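 Method: cells in 96-well plates; compound added at one concentration; 48 h incubation; percent growth measured; values under 10 scored active.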 Calls of active or inactive are those of the source.

For one assay, the system named is SR leukemia. In words: NCI-60 one-dose screen, 48 h (100 = growth as untreated, 0 = no growth, -100 = all killed). The settings on record: 10 µM unless noted.
On to `CC/C(=C(\c1ccc(O)cc1)c1ccc(OCCN(C)CCN(C)C(=O)CCC(=O)c2c(C)[nH]c(/C=C3\N=C(c4ccc[nH]4)C=C3OC)c2C)cc1)c1ccccc1`, for which the growth is 58.6% (inactive). Turning to `CCOC(=O)[C@H](CSSc1ncnc2cc[nH]c12)NC(=O)[C@@H](C)c1ccc2cc(OC)ccc2c1`, the growth is 18.9% (inactive).

On to `Nc1c(C(=O)Nc2cccc(C(F)(F)F)c2)sc2nc3c(cc12)CCCCC3`, for which the growth was 33.3% (inactive). As to `COC1=CC(c2ccc[nH]2)=N/C1=C\c1[nH]c(C)c(CCCn2cc(CCCCCCCCC[C@@H]3Cc4cc(O)ccc4C4CC[C@]5(C)[C@@H](O)CC[C@H]5C43)nn2)c1C` (stereo partly specified), the growth was 66.7% (inactive). Consider `COc1ccc(C(=O)c2cc(OC)c(OC)c(OC)c2)cc1/C=C/C(=O)c1ccc2c(c1)OCO2`, for which the growth was -10.3% (active). Turning to `CCCCCCC[C@@H](O)CC(=O)N[C@H](CCCCN)C(=O)N[C@H](Cc1c[nH]c2ccccc12)C(=O)NC(CCCCN)C(=O)N[C@H](CC(C)C)C(=O)N[C@H](Cc1ccccc1)C(=O)N[C@H](CCCCN)C(=O)N[C@H](CCCCN)C(=O)N[C@H](CC(C)C)C(=O)N1CCCC1C(=O)N[C@H](CCCCN)C(=O)N[C@H](Cc1ccccc1)C(=O)N[C@H](CC(C)C)C(=O)N[C@H](Cc1c[nH]cn1)C(=O)N[C@H](CC(C)C)C(=O)N[C@H](C)C(=O)N[C@H](CCCCN)C(=O)N[C@H](CCCCN)C(=O)N[C@H](Cc1ccccc1)C(=O)O` (stereo partly specified), the growth is -13.1% (active). The same measure, in the same setting: then `Nc1c(C(=O)Nc2cccc(C(F)(F)F)c2)sc2nc3c(cc12)CCCCCC3`, with 21.1% (inactive); and `O=C(c1ccncc1)N1N=C(c2ccc(Cl)cc2)CC1c1c[nH]c2ccccc12` (stereo unspecified), with 57.5% (inactive). Consider `O=C(COc1ccccc1)N1N=C(c2ccc(Cl)cc2)CC1c1c[nH]c2ccccc12` (stereo unspecified), for which the growth was 10.8% (inactive).

Another assay relates to RPMI-8226 leukemia. The description is as above. The settings on record: 10 µM unless noted.
Regarding `N=C(N)c1ccc(-c2ccc(-c3ccc(Cl)cc3)o2)nc1`, the growth is -62.4% (active). Regarding `NC(=O)c1c(NC(=O)c2ccc(OCC3CCCO3)cc2)sc2c1CCCC2` (stereo unspecified), the growth is 83.7% (inactive). On to `Cc1cc(-c2ccccc2)c(C)n1Cc1ccc(Cl)cc1`, for which the growth is 44.1% (inactive). With `Clc1cccc(Cl)c1Cn1c(-c2cncs2)nc2ccccc21`, the growth was 56.7% (inactive). For `Cc1ccc(Cn2c(-c3nonc3N)nc3ccccc32)cc1`, the growth is 91% (inactive).

Regarding `NC(N)=NC(N)=Nc1ccccc1-c1ccccc1`, the growth was 112% (inactive).

As for `COc1cc(/C=C/C(=O)c2ccc(NC(=O)CN3CCN(c4cc5c(cc4F)c(=O)c(C(=O)O)cn5C4CC4)CC3)cc2)cc(OC)c1OC`, the growth is -18.8% (active). In the case of `COc1ccc(-c2nc(-c3ccccc3)c(-c3ccccc3)n2C2CC2)cc1OC1CCCCC1`, the growth was 48.7% (inactive). Consider `COC(=O)c1ccc2nc(-c3cc4ccccc4n3C)n(CCCCOc3cc4c(cc3OC)C(=O)N3CCC[C@H]3C=N4)c2c1`, for which the growth is -32.9% (active). Turning to `COc1cc2c(cc1OC)C1(C)N(CC2)C(=O)OC1(C)C` (stereo unspecified), the growth was 105% (inactive). Regarding `CN1CCN(c2ccc3cc(-c4nc5ccccc5[nH]4)c(=O)oc3c2)CC1`, the growth is 64.5% (inactive). Turning to `O=C(CN1CCN(c2cc3c(cc2F)c(=O)c(C(=O)O)cn3C2CC2)CC1)Nc1ccc(C(=O)/C=C/c2ccccc2)cc1`, the growth was 2.45% (active). Still for that read-out and setting: as for `Cc1cc(Cl)ccc1OC(C)C(=O)Nc1nnc(C2CC2)s1` (stereo unspecified), the figure is 89.6% (inactive). On the same count and under the same terms, then `COc1ccc(/C(=N/O)c2cc(F)c(F)c(OC)c2F)cc1O`, with 22.1% (inactive); and `CSc1ccccc1C#C/C=C\C#Cc1ccccc1N1CCCCC1=O`, with 64.3% (inactive). On the same count and under the same terms, then `Cc1ccc2c(c1)ncn2-c1ncnc2c1CC(C)c1ccccc1N2C` (stereo unspecified), with -9.63% (active); and `CCOC(=O)c1cc(/C(=N\O)c2cc(OC)c(OC)c(OC)c2)n2c(C)cccc12`, with 41.5% (inactive); and `Cc1ccc(Cn2c(-c3cccs3)nc3ccccc32)cc1`, with 77.8% (inactive). In the case of `CCC(=O)Oc1ccc2c(c1)CC[C@@H]1[C@@H]2CC[C@]2(C)C[C@H](OC(=O)CC)C[C@@H]12`, the growth was 67% (inactive). In the case of `COc1ccc2c(c1)C(C)Cc1c(N(C)C)ncnc1N2C` (stereo unspecified), the growth is 30.8% (inactive). As to `Cc1cc2c(C(C)C)c(O)c(O)c(C=NCCCCCCC(=O)O)c2c(O)c1-c1c(C)cc2c(C(C)C)c(O)c(O)c(C=NCCCCCCC(=O)O)c2c1O`, the growth was 10.1% (inactive). Turning to `COC(=O)CCCCCCN=Cc1c(O)c(O)c(C(C)C)c2cc(C)c(-c3c(C)cc4c(C(C)C)c(O)c(O)c(C=NCCCCCCC(=O)OC)c4c3O)c(O)c12`, the growth is 13.2% (inactive).
